Bioassay records from PubChem BioAssay.
In the library only some 8.7% were active in any assay of this set; here they are far more common.
HP1b chromo inh – blocks HP1-beta chromodomain binding to methylated histone tails | AlphaScreen HP1-beta / biotin-H3K9me3 peptide binding | 0.56% of 390,000 active | Potency, µM (titrated, usually from 114 µM), inactives show top-dose activity change, negative = inhibition, actives largely listed as inhibitors | P83916; further: nearly all actives have a fitted effect of over 70% in size
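AlphaScreen: HP1-beta (50 nM) preformed 30 min with biotin-H3(1-18)K9me3 peptide (50 nM) in PBS pH 7.4, 0.01% Tween-20. Compound added for 30 min at RT, then streptavidin donor/nickel chelate acceptor beads (10 ug/mL) for 30 min.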
G9a block – G9a (human) methyltransferase inhibition; G9a H3K9 monomethylation, AlphaScreen, 2 h; Potency, µM (highest dose often 102 µM), inactives show top-dose activity, negative = inhibition, usual class: inhibitors; 8.8% of 350,000 active; further: on the % scale 0 is the no-effect control and ±100 the full control effect; nearly all actives have a fitted effect of over 75% in size
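Methyltransferase reactions run at room temperature for 2 h (20 nM enzyme, 500 nM biotin-H3K9 peptide, 20 uM SAM) after a 15 min compound preincubation; product detected by AlphaScreen beads and anti-H3K9me1 antibody.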
Sfp inh – Sfp phosphopantetheinyl transferase inhibition; Biochemical Sfp PPTase activity, qHTS; Potency, µM, without a hit: largest response in the series, negative = inhibition, most hits filed as inhibitors; 3.5% of 310,000 active; AID 1490;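 further: the enzyme is Sfp with the accession as filed and its product quenches rhodamine fluorescence; 0% = enzyme reaction without inhibitor and -100% = no enzyme wells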
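Step 1, compound plus 15 nM Sfp-PPTase, 15 min, room temperature. Step 2, add rhodamine-CoA (5 uM) and BHQ-2-YbbR (12.5 uM). Step 3, read 525/598 nm fluorescence at 0 and 30 min.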
ALOX12 inh – ALOX12 (human) lipoxygenase inhibition | Potency, µM (series often up to 108 µM), without a hit: top-dose activity change, negative = inhibition, most hits filed as inhibitors | 1.1% of 580,000 active | P18054 | purified 12hLO, xylenol orange hydroperoxide absorbance | AID 1671190; further: on the % scale 0 is the no-effect control and ±100 the full control effect
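Hydroperoxide product was detected by ferrous iron/xylenol orange as the 573 to 405 nm absorbance ratio. Arachidonic acid at 40 uM (final) was turned over for 30 min at room temperature by 150 nM human 12hLO, pH 7.0 Hepes buffer, after 15 min compound preincubation.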
JMJD2A Tudor – JMJD2A Tudor domain (human) inhibition; AlphaScreen JMJD2A-Tudor / H3K4me3 peptide binding; AID 504339; O75164; 4.4% of 390,000 active; Potency, µM (titrated, usually from 114 µM), inactives show at the top dose activity change, negative = inhibition, usual class: inhibitors; further: on the % scale 0 is the no-effect control and ±100 the full control effect; nearly all actives have a fitted effect of over 50% in size
BAZ2B block – BAZ2B (human) inhibition; Q9UIF8; AlphaScreen BAZ2B-H3K14Ac peptide displacement; Potency, µM (series often up to 114 µM), without a hit: at the top dose activity change, negative = inhibition, hits mostly inhibitors; 4.4% of 360,000 active; AID 504333; further: on the % scale 0 is the no-effect control and ±100 the full control effect; nearly all actives have a fitted effect of over 60% in size
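Multi-concentration screen (max 110 uM) measuring displacement of acetylated histone H3 peptide from BAZ2B by AlphaScreen, using 50 nM protein, 50 nM peptide and 10 ug/mL streptavidin donor plus Ni-chelate acceptor beads.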
Numbers without * were called inactive; ? = inconclusive; . = no result shown; [ ] = dose if it differs, or a comment. The call rests on the fitted dose curve; in most records, active means well fitted curve in the direction sought with a large enough effect; inconclusive means small, poorly fitted or top-dose-only effect, or another doubt; inactive means no such curve, though single readings can be large; an effect the other way counts as inactive or inconclusive. Potency means the concentration at half of the fitted maximal effect.

SMILES	HP1b chromo inh	G9a block	Sfp inh	ALOX12 inh	JMJD2A Tudor	BAZ2B block
CC(C)(C)c1cc[n+](-c2[nH]c(=O)sc2/C=N/NC(=O)c2ccccc2[O-])cc1	9.3%	79.4µM*	-1.4%	3.8%	-26.4%	-12.5%
Cc1cccc(OCCN(C)C(=O)c2cc(=O)c3ccccc3o2)c1	.	.	.	-3.6%	.	.
COc1ccc(-c2cc(C)no2)cc1S(=O)(=O)N1CC(=O)Nc2ccccc21	17.7%	50.1µM*	3.9%	-21.6%	-13.0%	-31.4%
CCOc1ccc(-n2c(N)c(C(=O)NCc3ccco3)sc2=S)cc1	-59.3%	?	12.6µM*	?	-32.2%	-39.0%
O=C(O)c1cccc(S(=O)(=O)N2CCOCC2)c1	19.8%	8.1%[59 µM]	20.1%	-27.2%	-30.6%	-26.1%
O=Cc1ccccc1OCc1ccccc1	.	.	.	3.5%	.	.
CCOC(=O)CON1C(=O)C(=O)N(OCC(=O)OCC)[C@H]2CCCC[C@H]21	23.5%	?	12.0%	-18.2%	2.8%	3.4%
CC1(C)CC(=O)C(C=NCCCN2CCOCC2)=C(O)C1	3.0%	-0.5%	3.3%	?	-9.2%[11.4 µM]	-1.6%
Cc1ccc(S(=O)(=O)Nc2nc3ccccc3nc2NC2CCCCC2)cc1	.	.	.	-19.4%	.	.
Cc1ccc(C)c(-c2cc3c(=O)n(CCNC(=O)c4ccc(N(C)C)cc4)ccn3n2)c1	.	.	.	12.6%	.	.
O=C(N/N=C/c1cccc(O)c1)c1ccc(-n2cnnn2)cc1	59.0%	7.6%	.	19.0%	-12.5%	8.3%
CCOC(=O)C1=C(Cc2ccc(C)cc2)C(=O)c2ccccc2C1=O	.	8.91µM*	7.94µM*	11.2µM*	.	22.4µM*
CCOC(=O)c1ccc(NC(=O)C2=C(c3ccccc3)S(=O)(=O)CCO2)cc1	.	.	.	8.6%	.	.
COc1ccc2cc(C(c3nnnn3Cc3ccccc3)N3CCCCCC3)c(=O)[nH]c2c1 (stereo unspecified)	28.9%	12.6µM*	?	?	-16.9%	-1.5%
CC[C@]12c3[nH]c4ccc(Cl)cc4c3CCN1C(=O)[C@@H](CC(=O)NCC13CC4CC(CC(C4)C1)C3)C[C@@H]2C(=O)N1CCN(C(=O)C2CC2)CC1	7.0%	.	.	39.8µM*	?	.
CN(C)CC(=O)N1CCc2ccccc2C1	-32.7%	?	-13.2%	-13.4%	11.2µM*	50.1µM*
O=C1C2=C(C(=O)c3ccccc31)C1O[C@](c3ccsc3)(Cc3c1ccc1ccccc31)O2	.	-45.2%[2.33 µM]	-22.4%	.	.	11.2µM*
CC1S/C(=N/N=C2CCCCC2)NC1=O (stereo unspecified)	43.7%	31.1%[59 µM]	-15.6%	9.9%	?	50.1µM*
O=S(=O)(c1ccc(Cl)cc1)N1CCN(Cc2ccc(O)c3ncccc23)CC1	26.3%	-37.5%	10.4%	-15.1%	56.2µM*	31.6µM*
CN1CCc2c(sc3c2C(=O)NC(c2ccc(C(C)(C)C)cc2)N3)C1 (stereo unspecified)	6.6%	8.91µM*	.	224.6%	?	-16.7%
CCN(CC)C(=O)CC[C@@H]1CNC(=O)[C@@H]2C[C@H](NCc3ccc(F)cc3)CN12	.	.	.	5.5%[176 µM]	.	.
Cc1ccc(NC(=O)c2cc(=O)n(Cc3ccccc3)c(=O)[nH]2)cc1C	-10.1%	1.2%	-19.6%	-3.9%	10µM*	-29.3%
CCC(=O)OC1(C)C(=O)C=C2C=C(CCCCNC(=O)OC(C)(C)C)OC=C2C1=O (stereo unspecified)	.	.	-7.9%	.	.	.
Cc1ccc(NC(=O)CNCc2ccccc2Cl)cc1S(=O)(=O)N(C)C	31.6µM*	-12.1%	?	?	3.16µM*	50.1µM*
O=C1C2CC=C(Cl)CC2C(=O)N1CC1OCCc2ccccc21 (stereo unspecified)	35.4%	?	-14.8%	20µM*	-4.1%	-10.0%
SMILES	HP1b chromo inh	G9a block	Sfp inh	ALOX12 inh	JMJD2A Tudor	BAZ2B block
COc1ccc(NCC(=O)N/N=C/c2c(C)nn(Cc3ccccc3)c2Cl)cc1	-27.6%	?	-11.7%	-17.5%	?	44.7µM*
CCn1c(C)c(CCC(=O)NCc2cccc(OC)c2)c(=O)n2nc(-c3ccccc3OC)cc12	.	.	.	6.5%	.	.
COc1ccc(C2=NN(C(=O)CCC(=O)O)C(c3cccs3)C2)cc1 (stereo unspecified)	39.1%	-17.8%	-1.8%	-1.5%	3.8%	-6.5%
CC(NC(=O)c1cccnc1)c1cccc(C(F)(F)F)c1 (stereo unspecified)	.	.	.	5.8%	.	.
COc1ccc(CNC(=O)NC2CCc3n[nH]c(=O)n3CC2)cc1 (stereo unspecified)	.	.	.	28.6%	.	.
COc1ccc(Cl)cc1NC(=O)CCc1ncc(-c2ccc(F)cc2)o1	.	.	.	3.0%	.	.
CCOC(=O)c1c(NC(=O)c2ccc(C)cc2)sc2c1CC(C)(C)NC2(C)C	.	-4.1%	15.9%	.	.	-1.6%
Cc1c(Cl)cccc1NC(=S)NC1CC1	39.9%	?	-8.5%	-0.7%	4.2%	-22.1%
CCCn1nc(S(=O)(=O)N2CCCCC2)c(C(=O)OCC)c1C	.	.	.	6.31µM*	.	.
COCCN1CCC(CNCc2cn[nH]c2-c2ccc(C)c(C)c2)C1 (stereo unspecified)	31.6%	-19.7%	8.0%	2.4%	-15.4%	-1.7%
COc1ccc(Nc2nc(=O)c3cc([N+](=O)[O-])ccc3s2)cc1	42.1%	?	?	?	-20.5%	79.4µM*
CN(Cc1ccccc1)Cc1c(O)ccc2ccccc12	?	8.91µM*	-17.0%	0.794µM*	3.98µM*	79.4µM*
Cc1cc(C)c2sc(N(CCCN(C)C)C(=O)c3ccc(S(=O)(=O)N(C)Cc4ccccc4)cc3)nc2c1	?	39.8µM*	.	?	?	?
Cc1nc2c3ccccc3nn2c(C)c1CCC(=O)Nc1ccc(C(N)=O)cc1	.	.	.	28.5%	.	.
CC(C)(C)n1cnc2cc(NC(=O)c3ccc(Cl)cc3)ccc21	43.2%	7.4%	-1.1%	8.6%	-13.1%	-10.7%
Cc1ccc(N2/C(=N/c3nc(C)cc(C)n3)NC(=O)CC2C(=O)O)cc1 (stereo unspecified)	16.6%	-8.7%	12.7%	-11.4%	1.2%	10.8%
Cc1ccc(C(=O)Oc2c(S(=O)(=O)c3ccccc3)c(C)nn2-c2ccccc2)cc1	6.5%	?	.	0.0%	14.1µM*	?
Cc1ccc2c(=O)cc(C(=O)N(Cc3ccc(N(C)C)cc3)C3CCS(=O)(=O)C3)oc2c1 (stereo unspecified)	27.2%	?	.	-3.8%	-29.9%	?
O=C(N/N=C/c1ccoc1)c1cc(O)cc(O)c1	44.7µM*	.	1.0%	391.5%	25.1µM*	20µM*
Oc1ccc(N=C/C=C/c2cccc(Br)c2)cc1-c1nc2ccccc2s1	-15.4%	7.94µM*	?	.	?	?
